Wnt bcat act: activators of Wnt/beta-catenin signaling; AID 743398; hit rate 1.2% among 300,000; Wnt/beta-catenin reporter cell assay, activator, plate reader; activation, % at 9.35 µM; in the data active means activation above about 30%, passing the limit was not always enough; inconclusive means no clear call, values can overlap the other calls;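 further: 0% = neutral control wells and 100% = positive control wells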
PvdQ acylase: blocks Pseudomonas aeruginosa PvdQ acylase activity | purified PvdQ acylase, fluorescence plate reader | hit rate 0.063% among 340,000 | inhibition, % at 10 µM; in the data active means inhibition above about 30%, passing the limit was not always enough; inconclusive means no clear call, values can overlap the other calls;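 further: 0% = vehicle neutral wells and 100% = reference inhibitor wells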
MITF TRPM1 HTS: activators of MITF-driven TRPM1 promoter activity in SK-MEL-5 cells | activation, % at 12.5 µM | hit rate 0.75% among 300,000 | SK-MEL-5 TRPM1-promoter luciferase, 24 h; % of positive control, neutral wells = 0 | AID 588334;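 active means mean activation of at least 80% with every replicate also reaching 80%; inconclusive means mean reaches 80% but some replicate falls short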;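 further: 0% = neutral control wells and 100% = parthenolide positive control wells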
Glyco luc inh: blocks N-linked glycosylation in D54 reporter cells | hit rate 0.23% among 360,000 | D54 ERlucT glycosylation luciferase reporter, 24 h; percent of 100 nM tunicamycin response | reporter increase, % at 12.5 µM | AID 588692;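 active means mean luciferase reporter signal, scaled so untreated is 0 and the glycosylation-blocking control 100, at or above a set limit in every replicate; inconclusive means mean reaches the limit but not every replicate does; inactive means mean below the limit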;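 further: luciferase carries N-glycosylation sites so blocking glycosylation raises the light; 0% = median of neutral control wells and 100% = median of 100 nM tunicamycin wells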
esBAF inh: SWI/SNF esBAF complex inhibition; reporter increase, % at 12.5 µM; mouse ES cells, Bmi1-luciferase knock-in reporter, 24 h; 100% = twice the neutral-well signal; hit rate 2% among 350,000; in the data active means activation above about 40%; inconclusive means no clear call, values can overlap the other calls;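 further: 0% = median of the plate's neutral control wells and 100% = double that signal; a rise in the Bmi1 reporter signal indicates esBAF inhibition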
Vif imaging: inhibitors of HIV Vif; inhibition, % at 7.49 µM; hit rate 0.35% among 340,000; HEK293T cells, Vif self-association by quenched fluorescence, imaging, 24 h; in the data active means inhibition above about 50%, passing the limit was not always enough; inconclusive means no clear call, values can overlap the other calls; inactive means below about 31%
* = called active by the depositor; ? = inconclusive; / = no result given. Compounds with a hit are over-represented: about 2.9% of the library has one in this group of screens.

SMILES | Wnt bcat act | PvdQ acylase | MITF TRPM1 HTS | Glyco luc inh | esBAF inh | Vif imaging
CN(C(=O)c1cc2c(s1)-c1ccccc1S(=O)(=O)C2)c1ccccc1F | 11 | -1 | -8 | 1 | 6 | -6
NC(=O)c1ccc(-c2noc(-c3cccc(Cl)c3)n2)cc1 | 36* | 10 | 125* | 3 | 40 | -6
CNC[C@@H]1OCCCC[C@@H](C)Oc2ccc(NS(=O)(=O)c3ccccc3)cc2C(=O)N([C@@H](C)CO)C[C@@H]1C | / | / | / | / | 0 | /
CN1C(=O)c2cc(NC(=O)Nc3ccccc3Cl)ccc2OC[C@@H]2O[C@H](CC(=O)O)CC[C@H]21 | / | / | / | / | -2 | /
O=C(CSc1nnc(-c2ccncc2)n1Cc1ccco1)OC1CCCCC1 | -3 | -11 | 4 | 0 | 6 | -1
Cc1ccc(O)c(NC(=O)C2CCCCC2)c1 | -2 | -6 | -2 | 0 | / | -6
Cn1c(SCC(=O)c2ccc(F)cc2)nnc1-c1cnccn1 | / | -15 | 31 | 4 | 23 | 122*
O=C1C=C(c2cc3ccccc3s2)CCC1 | 26 | 5 | 106* | -5 | 74* | 5
COCc1nc2ccccc2n1Cc1ccc(Br)cc1 | / | -6 | 19 | -2 | 50* | -2
Cc1ccsc1/C=N/Nc1ncc(Cl)cc1Cl | 4 | -2 | / | -3 | 55* | 3
CC1CCC/C(=C\Nc2ccc(O)cc2)C1=O (stereo unspecified) | / | -11 | / | 7 | 33 | 0
C/C(=C\C(=S)Nc1ccccc1)Nc1ccc2ccccc2c1 | 52* | 12 | 14 | 4 | / | 4
OCCNc1c2ccccc2nc2c(F)c(F)c(F)c(F)c12 | 251* | -12 | -81 | ? | / | 2
CCN(CC)CCn1c2ccccc2c2nc3ccccc3nc21 | 3 | -15 | / | 129* | 78* | 0
Nc1ccc2c(c1)Cc1cc(N)c(Br)cc1-2 | -5 | -8 | 23 | -3 | / | 6
O=C(C[C@H]1CC[C@H]2[C@@H](COC[C@@H](O)CN2Cc2ccc(Cl)cc2)O1)NCc1cccc(F)c1 | / | / | / | / | -3 | /
CCNC(=O)C[C@@H]1CC[C@H]2[C@H](COc3ccc(NC(=O)Nc4ccccc4OC)cc3C(=O)N2C)O1 | / | / | / | / | -1 | /
Cc1c(C)c2ccc(OCC(=O)c3ccccc3)cc2oc1=O | 26 | -3 | 94* | 1 | ? | /
COCCNC(=O)C[C@H]1C[C@H]2c3cc(NS(=O)(=O)c4ccc(F)cc4)ccc3O[C@H]2[C@@H](CO)O1 | / | / | / | / | -2 | /
Cc1c(C(=O)Nc2ccc(Nc3ccccc3)cc2)cccc1[N+](=O)[O-] | -2 | -10 | -4 | 0 | -4 | 1
O=C(/C=C/c1cccc2ccccc12)N1CCOCC1 | 37* | -8 | 46 | 1 | / | 4
O=S(=O)(Nc1nc2ccccc2nc1N1CCc2ccccc2C1)c1ccc(Br)cc1 | / | -12 | 34 | -13 | / | -32
COc1ccc(-n2nc3cc(N)c(Br)cc3n2)cc1 | 5 | -12 | / | -1 | 57* | -5
CCOC(=O)c1ccc(Nc2ccc([N+](=O)[O-])cn2)cc1 | 3 | -4 | 12 | 2 | / | 0
C[C@@H]1CN([C@H](C)CO)C(=O)c2cc(NC(=O)NC3CCCCC3)ccc2O[C@@H](C)CCCCO[C@H]1CN(C)Cc1ccc(C(F)(F)F)cc1 | / | / | / | / | -31 | /
SMILES | Wnt bcat act | PvdQ acylase | MITF TRPM1 HTS | Glyco luc inh | esBAF inh | Vif imaging
COc1cc(OC)cc(C(=O)/C=C2\Sc3ccccc3N2C)c1 | 2 | -4 | 26 | 2 | 31 | -3
CCCN(C)C[C@H]1Oc2ncc(C#CCC(C)C)cc2C(=O)N([C@@H](C)CO)C[C@H]1C | / | / | / | / | -3 | /
Cc1ccc(NC(=O)Nc2cccs2)c(Cl)c1 | 55* | 0 | 47 | 0 | / | -9
O=C(CN1CCCCC1)Nc1scc2c1c(=O)oc1ccccc12 | 38* | 11 | / | 2 | ? | 6
O=C(N=c1ccn(-c2nc3ccccc3nc2NS(=O)(=O)c2ccc(Cl)cc2)cc1)c1cccs1 | 18 | -12 | -4 | 0 | / | 82*
CC(=O)Nc1ncc(Cc2cccc(Cl)c2)s1 | 8 | -6 | 10 | -2 | / | -8
Cc1cc(C)n2nc(-c3cccc(Br)c3)cc2n1 | -4 | 6 | 12 | -4 | ? | -1
COc1cc(/C=N/Nc2ccccn2)ccc1O | 37* | -8 | 29 | 0 | / | 4
Cc1ccc(-c2cc(N)n(-c3ccccc3)n2)cc1 | / | 2 | 93* | -4 | / | -4
COc1ccc(C(=O)Cn2c(Cl)nc3c2c(=O)n(C)c(=O)n3C)cc1 | -2 | -2 | / | -2 | -8 | 6
C[C@H]1CN([C@@H](C)CO)C(=O)c2cccc(NC(=O)Nc3ccc4c(c3)OCO4)c2O[C@H]1CN(C)C(=O)NC1CCCCC1 | / | / | / | / | 14 | /
COc1ccc(S(=O)(=O)N(C)C[C@H]2OCCCC[C@@H](C)Oc3ccc(NC(=O)Nc4c(C)noc4C)cc3C(=O)N([C@H](C)CO)C[C@@H]2C)cc1 | / | / | / | / | -2 | /
C[C@@H]1CN([C@H](C)CO)C(=O)c2cccc(NC(=O)C3CC3)c2O[C@@H]1CN(C)S(=O)(=O)c1cn(C)cn1 | / | / | / | / | -5 | /
Cc1cccc(-c2nc(C#N)c(NCc3ccco3)o2)c1 | 32* | -11 | / | 2 | 59* | 2
C[C@@H]1CCCCO[C@@H](CN(C)S(=O)(=O)c2ccc(F)cc2)[C@@H](C)CN([C@@H](C)CO)C(=O)c2cc(NS(=O)(=O)c3cn(C)cn3)ccc2O1 | / | / | / | / | 1 | /
NC(=O)c1ccsc1NC(=O)c1ccc(S(=O)(=O)N2CCCC2)cc1 | 12 | 16 | 27 | 1 | 38 | -4
CC(c1ccccc1)c1nnc(NC(=O)Nc2ccccc2)s1 (stereo unspecified) | 0 | 12 | -11 | 0 | 8 | 14
O=C(N/N=C/c1ccco1)c1cc(-c2ccc3ccccc3c2)n[nH]1 | / | 8 | 8 | 1 | 60* | -11
O=C(COc1cc(Cl)ccc1Cl)Nc1ccc2c(c1)CCC2 | 6 | -2 | 28 | 2 | / | -1
C/C(=N\NC(=O)c1ccc(Br)cc1)c1ccccc1 | / | 6 | 54 | 0 | 47* | -5
CCC(=O)N(Cc1ccco1)Cc1cc2cccc(C)c2n2nnnc12 | 46* | 2 | -2 | 2 | / | 0
Cc1nn(C)cc1NC(=O)C[C@H]1CC[C@@H]2[C@@H](COc3ccc(NC(=O)C4CCC4)cc3C(=O)N2C)O1 | / | / | / | / | 1 | /
CCCCNC(=O)c1cc(-c2ccc(OC)c(OC)c2)on1 | 5 | 2 | 25 | -1 | 10 | 3
CC(=O)C(C)Oc1ccc2c3c(c(=O)oc2c1)CCCCC3 (stereo unspecified) | / | -4 | ? | -7 | 66* | -6
Cc1ccc(-c2ccc3c(c2)O[C@H](CN(C)Cc2cccnc2)[C@@H](C)CN([C@@H](C)CO)S3(=O)=O)cc1 | / | / | / | / | -2 | /
